Laboratory results as given in PubChem BioAssay (NCATS).
Results filed as inconclusive are left out. Unmarked numbers belong to inactive results. Activity calls are given as the source filed them. Calls come from the whole dose curve; as a rule, active = well fitted inhibition curve with a large enough effect; inconclusive = small, poorly fitted or top-dose-only effect; inactive = flat fitted curve, though single readings scatter.

system: 3D7; experiment: qHTS profiling for inhibitors of Plasmodium falciparum proliferation (AID 504749); note: nearly all actives have a fitted effect of over 60% in size;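 for activity, negative = inhibition: 0% = DMSO vehicle and full inhibition = artemisinin control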; settings: P. falciparum in erythrocytes, SYBR Green DNA, 72 h; series mostly up to 28.7 µM; activity, negative = inhibition: at the top concentration
Procedure, shortened: (§1)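 Fluorescence of SYBR Green-bound parasite DNA, read at 485/535 nm, served as the growth measure. Infected erythrocytes were cultured with compound 72 h; artemisinin (0.29 uM) and DMSO wells defined the normalization range.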
Potency is the fitted concentration of half-maximal effect.

**Q.** `COc1ccc([C@@H]2CNC(=O)C2)cc1OC1CCCC1` was tested. Which “activity, negative = inhibition” value did it give?
**A.** Its value is 0.53% [at 12.8 µM].

**Q.** With `Nc1nc2c(c(=O)[nH]1)N(C=O)[C@H](CNc1ccc(C(=O)N[C@@H](CCC(=O)O)C(=O)O)cc1)CN2` as the compound, how does the “activity, negative = inhibition” value read?
**A.** Its value is -3.34% [at 12.8 µM].

**Q.** `CCC(C(=O)O)C1CCC(C)C(C(C)C(O)C(C)C(=O)C(CC)C2OC3(C=CC(O)[C@@]4(CC[C@](C)(C5CC[C@@](O)(CC)C(C)O5)O4)O3)C(C)CC2C)O1` (stereo partly drawn) was tested. Which Potency did it give?
**A.** The Potency was 794 nM (active).

system: AA1029; experiment: as above; settings: P. falciparum in erythrocytes, SYBR Green DNA, 72 h; series mostly up to 28.7 µM; activity, negative = inhibition: at the top concentration
Procedure, shortened: as §1

**Q.** `COc1ccc([C@@H]2CNC(=O)C2)cc1OC1CCCC1` was tested. Which “activity, negative = inhibition” value did it give?
**A.** The value was 10.6% [at 12.8 µM].

**Q.** `Nc1nc2c(c(=O)[nH]1)N(C=O)[C@H](CNc1ccc(C(=O)N[C@@H](CCC(=O)O)C(=O)O)cc1)CN2` was tested. Which “activity, negative = inhibition” value did it give?
**A.** The value was -6.85% [at 12.8 µM].

**Q.** For `CCC(C(=O)O)C1CCC(C)C(C(C)C(O)C(C)C(=O)C(CC)C2OC3(C=CC(O)[C@@]4(CC[C@](C)(C5CC[C@@](O)(CC)C(C)O5)O4)O3)C(C)CC2C)O1` (stereo partly drawn), which Potency is on record?
**A.** The Potency was 891 nM (active).

system: AS120; experiment: as above; settings: P. falciparum in erythrocytes, SYBR Green DNA, 72 h; series mostly up to 28.7 µM; activity, negative = inhibition: at the top concentration
Procedure, shortened: as §1

**Q.** Which “activity, negative = inhibition” value does the source give for `COc1ccc([C@@H]2CNC(=O)C2)cc1OC1CCCC1` here?
**A.** Its value is 2.1% [at 12.8 µM].

**Q.** How did the “activity, negative = inhibition” value turn out when `Nc1nc2c(c(=O)[nH]1)N(C=O)[C@H](CNc1ccc(C(=O)N[C@@H](CCC(=O)O)C(=O)O)cc1)CN2` was run?
**A.** The value was 1.76% [at 12.8 µM].

**Q.** With `CCC(C(=O)O)C1CCC(C)C(C(C)C(O)C(C)C(=O)C(CC)C2OC3(C=CC(O)[C@@]4(CC[C@](C)(C5CC[C@@](O)(CC)C(C)O5)O4)O3)C(C)CC2C)O1` (stereo partly drawn) as the compound, how does the Potency read?
**A.** Its Potency is 631 nM (active).

system: ATS189; experiment: as above; settings: P. falciparum in erythrocytes, SYBR Green DNA, 72 h; series mostly up to 28.7 µM; activity, negative = inhibition: at the top concentration
Procedure, shortened: as §1

**Q.** How did the “activity, negative = inhibition” value turn out when `COc1ccc([C@@H]2CNC(=O)C2)cc1OC1CCCC1` was run?
**A.** Its value is 2.12% [at 12.8 µM].

**Q.** With `Nc1nc2c(c(=O)[nH]1)N(C=O)[C@H](CNc1ccc(C(=O)N[C@@H](CCC(=O)O)C(=O)O)cc1)CN2` as the compound, how does the “activity, negative = inhibition” value read?
**A.** The value was 3.03% [at 12.8 µM].

**Q.** How did the Potency turn out when `CCC(C(=O)O)C1CCC(C)C(C(C)C(O)C(C)C(=O)C(CC)C2OC3(C=CC(O)[C@@]4(CC[C@](C)(C5CC[C@@](O)(CC)C(C)O5)O4)O3)C(C)CC2C)O1` (stereo partly drawn) was run?
**A.** The Potency was 1.26 µM (active).

system: C2A; experiment: as above; settings: P. falciparum in erythrocytes, SYBR Green DNA, 72 h; series mostly up to 28.7 µM; activity, negative = inhibition: at the top concentration
Procedure, shortened: as §1

**Q.** `COc1ccc([C@@H]2CNC(=O)C2)cc1OC1CCCC1` was tested. Which “activity, negative = inhibition” value did it give?
**A.** The value was 0.772% [at 12.8 µM].

**Q.** How did the “activity, negative = inhibition” value turn out when `Nc1nc2c(c(=O)[nH]1)N(C=O)[C@H](CNc1ccc(C(=O)N[C@@H](CCC(=O)O)C(=O)O)cc1)CN2` was run?
**A.** Its value is 1.36% [at 12.8 µM].

**Q.** `CCC(C(=O)O)C1CCC(C)C(C(C)C(O)C(C)C(=O)C(CC)C2OC3(C=CC(O)[C@@]4(CC[C@](C)(C5CC[C@@](O)(CC)C(C)O5)O4)O3)C(C)CC2C)O1` (stereo partly drawn) was tested. Which Potency did it give?
**A.** The Potency was 1.12 µM (active).

system: CP185; experiment: as above; settings: P. falciparum in erythrocytes, SYBR Green DNA, 72 h; series mostly up to 28.7 µM; activity, negative = inhibition: at the top concentration
Procedure, shortened: as §1

**Q.** Which “activity, negative = inhibition” value does the source give for `COc1ccc([C@@H]2CNC(=O)C2)cc1OC1CCCC1` here?
**A.** Its value is 1.93% [at 12.8 µM].

**Q.** With `Nc1nc2c(c(=O)[nH]1)N(C=O)[C@H](CNc1ccc(C(=O)N[C@@H](CCC(=O)O)C(=O)O)cc1)CN2` as the compound, how does the “activity, negative = inhibition” value read?
**A.** Its value is 1.52% [at 12.8 µM].

**Q.** `CCC(C(=O)O)C1CCC(C)C(C(C)C(O)C(C)C(=O)C(CC)C2OC3(C=CC(O)[C@@]4(CC[C@](C)(C5CC[C@@](O)(CC)C(C)O5)O4)O3)C(C)CC2C)O1` (stereo partly drawn) was tested. Which Potency did it give?
**A.** Its Potency is 1.26 µM (active).

system: CP191; experiment: as above; settings: P. falciparum in erythrocytes, SYBR Green DNA, 72 h; series mostly up to 28.7 µM; activity, negative = inhibition: at the top concentration
Procedure, shortened: as §1

**Q.** How did the “activity, negative = inhibition” value turn out when `COc1ccc([C@@H]2CNC(=O)C2)cc1OC1CCCC1` was run?
**A.** Its value is -16.9% [at 12.8 µM].

**Q.** `Nc1nc2c(c(=O)[nH]1)N(C=O)[C@H](CNc1ccc(C(=O)N[C@@H](CCC(=O)O)C(=O)O)cc1)CN2` was tested. Which “activity, negative = inhibition” value did it give?
**A.** Its value is -15.9% [at 12.8 µM].

**Q.** For `CCC(C(=O)O)C1CCC(C)C(C(C)C(O)C(C)C(=O)C(CC)C2OC3(C=CC(O)[C@@]4(CC[C@](C)(C5CC[C@@](O)(CC)C(C)O5)O4)O3)C(C)CC2C)O1` (stereo partly drawn), which Potency is on record?
**A.** Its Potency is 1 µM (active).

system: CP192; experiment: as above; settings: P. falciparum in erythrocytes, SYBR Green DNA, 72 h; series mostly up to 28.7 µM; activity, negative = inhibition: at the top concentration
Procedure, shortened: as §1

**Q.** `COc1ccc([C@@H]2CNC(=O)C2)cc1OC1CCCC1` was tested. Which “activity, negative = inhibition” value did it give?
**A.** The value was -1.24% [at 12.8 µM].

**Q.** How did the “activity, negative = inhibition” value turn out when `Nc1nc2c(c(=O)[nH]1)N(C=O)[C@H](CNc1ccc(C(=O)N[C@@H](CCC(=O)O)C(=O)O)cc1)CN2` was run?
**A.** Its value is -0.494% [at 12.8 µM].

**Q.** For `CCC(C(=O)O)C1CCC(C)C(C(C)C(O)C(C)C(=O)C(CC)C2OC3(C=CC(O)[C@@]4(CC[C@](C)(C5CC[C@@](O)(CC)C(C)O5)O4)O3)C(C)CC2C)O1` (stereo partly drawn), which Potency is on record?
**A.** Its Potency is 849 nM (active).

system: CP194; experiment: as above; settings: P. falciparum in erythrocytes, SYBR Green DNA, 72 h; series mostly up to 28.7 µM; activity, negative = inhibition: at the top concentration
Procedure, shortened: as §1

**Q.** With `COc1ccc([C@@H]2CNC(=O)C2)cc1OC1CCCC1` as the compound, how does the “activity, negative = inhibition” value read?
**A.** The value was 0.412% [at 12.8 µM].

**Q.** With `Nc1nc2c(c(=O)[nH]1)N(C=O)[C@H](CNc1ccc(C(=O)N[C@@H](CCC(=O)O)C(=O)O)cc1)CN2` as the compound, how does the “activity, negative = inhibition” value read?
**A.** Its value is 4.75% [at 12.8 µM].

**Q.** With `CCC(C(=O)O)C1CCC(C)C(C(C)C(O)C(C)C(=O)C(CC)C2OC3(C=CC(O)[C@@]4(CC[C@](C)(C5CC[C@@](O)(CC)C(C)O5)O4)O3)C(C)CC2C)O1` (stereo partly drawn) as the compound, how does the Potency read?
**A.** Its Potency is 601 nM (active).

system: CP201; experiment: as above; settings: P. falciparum in erythrocytes, SYBR Green DNA, 72 h; series mostly up to 28.7 µM; activity, negative = inhibition: at the top concentration
Procedure, shortened: as §1

**Q.** For `COc1ccc([C@@H]2CNC(=O)C2)cc1OC1CCCC1`, which “activity, negative = inhibition” value is on record?
**A.** Its value is -3.09% [at 12.8 µM].

**Q.** How did the “activity, negative = inhibition” value turn out when `Nc1nc2c(c(=O)[nH]1)N(C=O)[C@H](CNc1ccc(C(=O)N[C@@H](CCC(=O)O)C(=O)O)cc1)CN2` was run?
**A.** Its value is -6.04% [at 12.8 µM].

**Q.** How did the Potency turn out when `CCC(C(=O)O)C1CCC(C)C(C(C)C(O)C(C)C(=O)C(CC)C2OC3(C=CC(O)[C@@]4(CC[C@](C)(C5CC[C@@](O)(CC)C(C)O5)O4)O3)C(C)CC2C)O1` (stereo partly drawn) was run?
**A.** The Potency was 953 nM (active).

system: CP203; experiment: as above; settings: P. falciparum in erythrocytes, SYBR Green DNA, 72 h; series mostly up to 28.7 µM; activity, negative = inhibition: at the top concentration
Procedure, shortened: as §1

**Q.** How did the “activity, negative = inhibition” value turn out when `COc1ccc([C@@H]2CNC(=O)C2)cc1OC1CCCC1` was run?
**A.** Its value is -3.3% [at 12.8 µM].

**Q.** How did the “activity, negative = inhibition” value turn out when `Nc1nc2c(c(=O)[nH]1)N(C=O)[C@H](CNc1ccc(C(=O)N[C@@H](CCC(=O)O)C(=O)O)cc1)CN2` was run?
**A.** The value was 7.49% [at 12.8 µM].

**Q.** `CCC(C(=O)O)C1CCC(C)C(C(C)C(O)C(C)C(=O)C(CC)C2OC3(C=CC(O)[C@@]4(CC[C@](C)(C5CC[C@@](O)(CC)C(C)O5)O4)O3)C(C)CC2C)O1` (stereo partly drawn) was tested. Which Potency did it give?
**A.** The Potency was 269 nM (active).
